{"source": "the supplement of paper PMC11732987", "about": "“Enantioselective OTUD7B fragment discovery through chemoproteomics screening and high-throughput optimisation” (Communications Chemistry, 2025)", "experiment_in_all_cases": "log2 ratio of Biotin-Ahx-Ub-VS probe labelling (fragment/DMSO); higher = less target engagement (more negative = stronger competition), active = hit call of the paper (q ≤ 0.05, log2 ratio ≤ -1)", "conditions_in_all_cases": "compound concentration: 200 uM; treatment time: 3 h", "key": {"[1]": {"target": "T1, USP19 (UniProt O94966)", "T1 sequence (whole entry)": "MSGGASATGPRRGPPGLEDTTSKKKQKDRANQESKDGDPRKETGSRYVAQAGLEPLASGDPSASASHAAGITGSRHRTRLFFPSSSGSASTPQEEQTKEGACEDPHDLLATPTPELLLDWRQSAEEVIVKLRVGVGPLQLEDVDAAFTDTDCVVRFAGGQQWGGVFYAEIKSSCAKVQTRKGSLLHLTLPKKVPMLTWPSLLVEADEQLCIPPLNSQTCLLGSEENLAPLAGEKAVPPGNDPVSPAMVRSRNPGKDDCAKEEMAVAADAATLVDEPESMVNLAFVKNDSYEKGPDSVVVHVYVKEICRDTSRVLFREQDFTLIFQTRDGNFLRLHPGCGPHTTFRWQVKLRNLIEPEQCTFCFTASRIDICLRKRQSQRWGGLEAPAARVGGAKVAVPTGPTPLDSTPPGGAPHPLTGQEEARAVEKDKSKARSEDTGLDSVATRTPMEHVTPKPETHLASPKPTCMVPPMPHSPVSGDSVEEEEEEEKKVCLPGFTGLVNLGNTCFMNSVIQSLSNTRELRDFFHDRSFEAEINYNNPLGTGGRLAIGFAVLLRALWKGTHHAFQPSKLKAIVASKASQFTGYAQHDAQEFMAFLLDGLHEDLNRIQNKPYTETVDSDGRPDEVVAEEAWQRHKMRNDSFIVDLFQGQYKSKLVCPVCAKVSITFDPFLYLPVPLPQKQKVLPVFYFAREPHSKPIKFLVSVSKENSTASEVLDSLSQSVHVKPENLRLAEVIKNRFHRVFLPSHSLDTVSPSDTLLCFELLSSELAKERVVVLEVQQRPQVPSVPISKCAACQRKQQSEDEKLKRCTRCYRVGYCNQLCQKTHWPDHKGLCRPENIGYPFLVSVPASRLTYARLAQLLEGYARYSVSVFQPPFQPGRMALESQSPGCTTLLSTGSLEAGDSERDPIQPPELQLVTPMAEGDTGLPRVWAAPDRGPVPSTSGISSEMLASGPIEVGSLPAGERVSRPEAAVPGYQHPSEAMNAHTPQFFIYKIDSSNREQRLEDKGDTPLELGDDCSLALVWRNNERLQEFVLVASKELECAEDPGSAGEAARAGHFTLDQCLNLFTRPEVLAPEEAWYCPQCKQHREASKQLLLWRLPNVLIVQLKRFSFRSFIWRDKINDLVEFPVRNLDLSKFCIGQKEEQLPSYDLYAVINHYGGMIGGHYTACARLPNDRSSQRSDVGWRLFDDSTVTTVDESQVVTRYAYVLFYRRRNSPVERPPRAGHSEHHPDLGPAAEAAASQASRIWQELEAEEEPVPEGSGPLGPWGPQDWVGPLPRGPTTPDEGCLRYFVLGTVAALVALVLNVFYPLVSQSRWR", "procedure,_shortened": "(§1)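 Each value is an average log2 ratio of fragment to vehicle, tested by unpaired t-test. The underlying Spectronaut label-free quantities were global-median-normalised, and only proteins with ≥2 unique peptides were included. Triplicate HEK293T lysate samples (495 µg) were exposed to fragment at 200 µM or vehicle for 3 h, then to Biotin-Ahx-Ub-VS at 0.5 µM final for 1 h, before NeutrAvidin enrichment of labelled DUBs, LysC and trypsin digestion, and diaPASEF LC-MS/MS.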"}, "[2]": {"target": "USP24 (UniProt Q9UPU5)", "sequence (Q9UPU5 whole entry)": "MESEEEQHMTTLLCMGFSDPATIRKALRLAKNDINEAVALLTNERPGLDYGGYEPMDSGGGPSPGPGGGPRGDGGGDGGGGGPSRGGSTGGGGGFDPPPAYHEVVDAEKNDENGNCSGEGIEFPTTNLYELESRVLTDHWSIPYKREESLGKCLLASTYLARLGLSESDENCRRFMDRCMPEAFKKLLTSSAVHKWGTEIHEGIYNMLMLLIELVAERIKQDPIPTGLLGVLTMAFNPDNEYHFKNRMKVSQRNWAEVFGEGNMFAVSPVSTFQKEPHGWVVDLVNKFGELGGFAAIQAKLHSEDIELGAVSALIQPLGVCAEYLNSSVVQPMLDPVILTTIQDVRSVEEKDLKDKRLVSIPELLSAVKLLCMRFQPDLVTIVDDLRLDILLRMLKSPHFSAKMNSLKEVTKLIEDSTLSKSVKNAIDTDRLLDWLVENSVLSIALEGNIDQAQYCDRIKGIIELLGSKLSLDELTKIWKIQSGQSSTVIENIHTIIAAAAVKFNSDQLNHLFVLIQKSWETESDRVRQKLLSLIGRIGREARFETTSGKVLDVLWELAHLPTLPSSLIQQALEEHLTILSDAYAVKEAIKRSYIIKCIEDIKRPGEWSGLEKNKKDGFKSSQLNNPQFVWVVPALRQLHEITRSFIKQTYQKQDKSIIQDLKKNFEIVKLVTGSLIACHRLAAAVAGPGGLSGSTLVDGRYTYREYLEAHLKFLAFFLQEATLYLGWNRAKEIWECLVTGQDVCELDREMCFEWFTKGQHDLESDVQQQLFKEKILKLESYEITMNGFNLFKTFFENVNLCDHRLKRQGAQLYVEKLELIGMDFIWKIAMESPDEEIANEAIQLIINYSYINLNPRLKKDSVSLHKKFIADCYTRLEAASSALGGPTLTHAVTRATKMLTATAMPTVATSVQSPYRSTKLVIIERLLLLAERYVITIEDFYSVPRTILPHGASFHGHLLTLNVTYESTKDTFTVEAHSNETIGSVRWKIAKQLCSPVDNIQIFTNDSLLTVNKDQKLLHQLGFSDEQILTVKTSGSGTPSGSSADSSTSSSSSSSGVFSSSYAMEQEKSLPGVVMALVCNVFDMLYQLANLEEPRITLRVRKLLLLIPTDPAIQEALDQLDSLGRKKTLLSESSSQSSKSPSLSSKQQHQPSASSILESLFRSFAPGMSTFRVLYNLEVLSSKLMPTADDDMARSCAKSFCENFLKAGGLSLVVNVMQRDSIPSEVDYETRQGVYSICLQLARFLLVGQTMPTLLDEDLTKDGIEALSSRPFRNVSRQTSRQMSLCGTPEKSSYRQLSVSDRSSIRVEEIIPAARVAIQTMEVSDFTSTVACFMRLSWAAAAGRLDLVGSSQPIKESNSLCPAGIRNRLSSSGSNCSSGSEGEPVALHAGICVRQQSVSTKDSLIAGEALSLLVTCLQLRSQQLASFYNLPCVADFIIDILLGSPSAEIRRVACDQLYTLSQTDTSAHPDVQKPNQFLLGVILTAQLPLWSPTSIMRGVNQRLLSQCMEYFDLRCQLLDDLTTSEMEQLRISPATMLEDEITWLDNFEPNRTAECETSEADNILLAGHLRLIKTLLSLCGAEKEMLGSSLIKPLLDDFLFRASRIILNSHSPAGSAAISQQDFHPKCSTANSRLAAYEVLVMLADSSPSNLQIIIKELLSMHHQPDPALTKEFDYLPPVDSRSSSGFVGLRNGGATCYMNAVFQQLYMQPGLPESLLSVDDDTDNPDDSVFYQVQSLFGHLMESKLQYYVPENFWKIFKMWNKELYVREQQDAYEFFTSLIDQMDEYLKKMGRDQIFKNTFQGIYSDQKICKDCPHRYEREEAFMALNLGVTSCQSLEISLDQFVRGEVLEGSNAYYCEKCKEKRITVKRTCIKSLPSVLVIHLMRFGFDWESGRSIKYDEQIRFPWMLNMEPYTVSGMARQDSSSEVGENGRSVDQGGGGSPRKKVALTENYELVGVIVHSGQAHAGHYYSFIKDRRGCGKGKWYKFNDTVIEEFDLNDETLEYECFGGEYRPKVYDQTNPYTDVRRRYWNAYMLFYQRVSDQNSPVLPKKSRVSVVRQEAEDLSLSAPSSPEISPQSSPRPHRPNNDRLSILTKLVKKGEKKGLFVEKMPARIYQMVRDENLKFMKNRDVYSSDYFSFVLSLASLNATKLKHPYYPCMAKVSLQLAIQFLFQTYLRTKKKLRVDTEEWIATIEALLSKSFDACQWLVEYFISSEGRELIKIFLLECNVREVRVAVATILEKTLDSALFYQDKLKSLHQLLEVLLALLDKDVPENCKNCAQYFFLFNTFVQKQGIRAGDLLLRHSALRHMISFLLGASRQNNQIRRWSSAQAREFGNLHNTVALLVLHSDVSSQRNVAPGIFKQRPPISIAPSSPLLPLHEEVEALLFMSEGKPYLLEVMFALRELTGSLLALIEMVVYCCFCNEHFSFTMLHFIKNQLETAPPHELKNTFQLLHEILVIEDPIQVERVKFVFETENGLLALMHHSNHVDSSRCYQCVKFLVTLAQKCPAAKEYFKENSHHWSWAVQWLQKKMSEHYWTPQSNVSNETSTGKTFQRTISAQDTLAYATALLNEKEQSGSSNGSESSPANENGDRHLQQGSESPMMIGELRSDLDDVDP", "procedure,_shortened": "as §1"}, "[3]": {"target": "T2, USP25 (UniProt Q9UHP3)", "T2 sequence (whole entry)": "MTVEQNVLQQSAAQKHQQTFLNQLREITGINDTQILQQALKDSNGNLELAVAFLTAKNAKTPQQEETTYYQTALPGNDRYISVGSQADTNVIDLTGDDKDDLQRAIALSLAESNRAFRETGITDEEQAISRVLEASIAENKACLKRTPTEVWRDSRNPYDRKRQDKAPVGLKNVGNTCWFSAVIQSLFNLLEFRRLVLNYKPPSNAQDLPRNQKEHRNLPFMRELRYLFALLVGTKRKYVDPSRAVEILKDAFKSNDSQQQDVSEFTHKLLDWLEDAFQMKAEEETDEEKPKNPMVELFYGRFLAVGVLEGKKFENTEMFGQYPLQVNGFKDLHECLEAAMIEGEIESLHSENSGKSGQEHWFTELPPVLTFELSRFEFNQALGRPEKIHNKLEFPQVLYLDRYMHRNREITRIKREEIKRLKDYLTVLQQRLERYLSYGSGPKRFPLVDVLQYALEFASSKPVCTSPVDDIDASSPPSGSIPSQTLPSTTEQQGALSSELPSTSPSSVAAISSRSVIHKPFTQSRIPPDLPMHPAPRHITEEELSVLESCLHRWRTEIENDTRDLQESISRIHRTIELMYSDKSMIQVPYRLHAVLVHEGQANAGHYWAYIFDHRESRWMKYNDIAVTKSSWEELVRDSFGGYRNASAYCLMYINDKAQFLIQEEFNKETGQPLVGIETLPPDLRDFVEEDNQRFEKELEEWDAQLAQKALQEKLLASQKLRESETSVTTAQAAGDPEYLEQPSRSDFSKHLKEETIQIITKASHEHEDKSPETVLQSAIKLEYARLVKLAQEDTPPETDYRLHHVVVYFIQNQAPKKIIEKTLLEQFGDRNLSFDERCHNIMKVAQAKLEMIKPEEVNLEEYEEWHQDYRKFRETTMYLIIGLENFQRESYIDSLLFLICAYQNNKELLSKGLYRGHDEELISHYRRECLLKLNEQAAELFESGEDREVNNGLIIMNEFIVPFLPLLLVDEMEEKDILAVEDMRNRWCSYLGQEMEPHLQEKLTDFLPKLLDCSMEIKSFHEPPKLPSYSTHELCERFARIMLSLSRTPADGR", "procedure,_shortened": "as §1"}, "[4]": {"target": "T3, USP28 (UniProt Q96RU2)", "T3 sequence (whole entry)": "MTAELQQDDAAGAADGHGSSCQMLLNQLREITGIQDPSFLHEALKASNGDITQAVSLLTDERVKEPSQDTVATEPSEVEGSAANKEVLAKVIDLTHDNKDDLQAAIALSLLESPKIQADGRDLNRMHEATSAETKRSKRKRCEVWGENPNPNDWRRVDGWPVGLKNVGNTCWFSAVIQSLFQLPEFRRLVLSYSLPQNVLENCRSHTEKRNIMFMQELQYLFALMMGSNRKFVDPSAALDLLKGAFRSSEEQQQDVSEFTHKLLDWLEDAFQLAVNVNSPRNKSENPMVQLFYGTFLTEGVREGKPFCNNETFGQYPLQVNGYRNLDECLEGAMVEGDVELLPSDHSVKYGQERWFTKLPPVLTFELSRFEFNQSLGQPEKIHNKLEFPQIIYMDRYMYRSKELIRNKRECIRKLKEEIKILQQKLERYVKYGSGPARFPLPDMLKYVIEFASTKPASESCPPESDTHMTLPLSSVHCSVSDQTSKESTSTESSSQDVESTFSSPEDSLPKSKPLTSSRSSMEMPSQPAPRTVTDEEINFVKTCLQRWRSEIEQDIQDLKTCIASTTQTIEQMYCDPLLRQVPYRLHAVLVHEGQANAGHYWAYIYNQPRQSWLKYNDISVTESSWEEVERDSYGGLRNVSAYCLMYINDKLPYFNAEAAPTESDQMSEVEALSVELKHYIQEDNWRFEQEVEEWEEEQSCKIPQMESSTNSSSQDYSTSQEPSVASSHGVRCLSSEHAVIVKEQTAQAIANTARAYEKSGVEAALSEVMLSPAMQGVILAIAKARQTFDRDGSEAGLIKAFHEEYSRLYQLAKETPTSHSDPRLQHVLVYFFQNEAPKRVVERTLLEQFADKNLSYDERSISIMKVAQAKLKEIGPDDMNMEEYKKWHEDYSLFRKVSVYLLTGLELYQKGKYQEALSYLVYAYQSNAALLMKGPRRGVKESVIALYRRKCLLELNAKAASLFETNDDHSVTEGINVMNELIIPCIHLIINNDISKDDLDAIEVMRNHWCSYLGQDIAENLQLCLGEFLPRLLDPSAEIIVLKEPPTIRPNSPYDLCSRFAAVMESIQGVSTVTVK", "procedure,_shortened": "as §1"}}, "note": "A number with no mark means an inactive call.", "data": [{"compound": "Cc1ccc(N(CCC#N)C(=O)CCl)cc1C", "values": [{"measurement": "log2 ratio of Biotin-Ahx-Ub-VS probe labelling", "setting": "[1]", "result": -0.203}, {"measurement": "log2 ratio of Biotin-Ahx-Ub-VS probe labelling", "setting": "[2]", "result": "-1.05 (active)"}, {"measurement": "log2 ratio of Biotin-Ahx-Ub-VS probe labelling", "setting": "[3]", "result": -0.271}, {"measurement": "log2 ratio of Biotin-Ahx-Ub-VS probe labelling", "setting": "[4]", "result": -0.679}]}]}
